Only some compounds are listed: those with a hit (about 7.7% of all), similar ones and a draw of the others.
RE007 growth inh: qHTS Assay for Inhibitors of the HIV-1 protein Vpr; Potency, µM (highest dose often 92.2 µM), usual class: inhibitors; hit rate 0.21% among 360,000; S. pombe RE007 Vpr strain, BacTiter-Glo ATP luminescence, 24 h; AID 651644, 2012; active means well fitted falling curve with a large enough effect; inconclusive means small, poorly fitted or top-dose-only effect; inactive means no such curve, though single readings can be large or run the other way; further: nearly all actives have a fitted effect of over 50% in size
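Fission yeast strain RE007, carrying one chromosomally integrated HIV-1 vpr copy, was seeded at OD 0.01 in PMG+AL medium with 23 nL pinned compound. After 24 h at 30 °C and 99% humidity, viability was read by BacTiter-Glo luminescence.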
HCMV inh: qHTS Assay for inhibitors of the human cytomegalovirus (HCMV); HFF cells, HCMV-luciferase reporter, 72 h; active compounds read low; activity change, negative = inhibition, % at 57.5 µM; hit rate 4.5% among 410,000; AID 1259415, 2018; in the data active means activity change below about -60%; inconclusive means no clear call, values can overlap the other calls; inactive means above about -39%
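Screen run at 2 compound doses on HFFs infected with reporter HCMV, MOI 1 PFU/cell. Luciferase activity from cell lysates at 72 h post infection gave inhibition relative to buffer-only and Salinomycin wells.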
Sm TGR block: qHTS Assay for the Inhibitors of Schistosoma Mansoni Peroxiredoxins. Schistosoma mansoni thioredoxin glutathione reductase (TGR), Q962Y6. purified TGR, DTNB reduction, TNB absorbance 405 nm. Potency, µM (series often up to 114 µM), hits mostly inhibitors. hit rate 3% among 360,000. AID 485364, 2010; further: nearly all actives have a fitted effect of over 60% in size
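Kinetic colorimetric format: TGR-catalysed, NADPH-driven DTNB reduction monitored via TNB absorbance. Enzyme dispensed at 20 nM; compound exposure 15 min at room temperature before reaction start.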
FMDV inh: High Throughput Screening for Foot and Mouth Disease Virus Antivirals. FMDV antiviral cell-based qHTS. Potency, µM (series often up to 57.9 µM), most hits filed as inhibitors. hit rate 1.2% among 410,000. AID 1159524, 2015; calls by dose curve; tested in HEK293T cells; further: read-out not given here; nearly all actives have a fitted effect of over 45% in size
Tb PYK inh: qHTS of Trypanosoma Brucei Inhibitors; hit rate 0.12% among 410,000; Potency, µM (top dose mostly 76.8 µM), usual class: inhibitors; AID 624173, 2012; TbPYK enzyme, Kinase-Glo Plus ATP luminescence, 45 min; pyruvate kinase (Trypanosoma brucei), Q57TT1; further: nearly all actives have a fitted effect of over 50% in size
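Luminescent Kinase-Glo Plus end-point after 45 min room-temperature reaction of T. brucei pyruvate kinase started with 130 uM ADP (final). Buffer TEA 50 mM pH 7.2 with KCl, MgCl2, BSA, Tween-20; titration-based qHTS with fitted concentration-effect curves.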
Giardia FBPA inh: qHTS Assay for Inhibitors of Fructose-1,6-bisphosphate Aldolase from Giardia Lamblia; A8B2U2; purified Giardia FBPA; Potency, µM (series often up to 59.6 µM), most hits filed as inhibitors; hit rate 0.71% among 290,000; AID 2451, 2010; further: nearly all actives have a fitted effect of over 55% in size
Target sequence (A8B2U2 whole entry, looked up): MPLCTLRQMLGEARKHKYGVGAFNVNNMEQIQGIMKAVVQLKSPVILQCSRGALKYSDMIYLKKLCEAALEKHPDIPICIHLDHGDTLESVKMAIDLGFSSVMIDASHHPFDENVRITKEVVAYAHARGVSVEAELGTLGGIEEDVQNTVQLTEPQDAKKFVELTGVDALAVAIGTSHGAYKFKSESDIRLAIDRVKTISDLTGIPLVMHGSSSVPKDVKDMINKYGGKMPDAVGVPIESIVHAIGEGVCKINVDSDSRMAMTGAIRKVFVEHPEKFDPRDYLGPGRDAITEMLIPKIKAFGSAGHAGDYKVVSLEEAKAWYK
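40 nM FBPA preincubated 10 min at RT with compound (up to 57.5 uM final), then substrate plus GAPDH/TPI/NAD/arsenate coupling and diaphorase/resazurin added. Fluorescence read after 20 min at RT, 525/598 nm.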
A number is an active result; i = inactive; ? = inconclusive; nt = no result given; [ ] = dose if it differs, or a comment. Unless noted, the call rests on the fitted dose curve; in most records, active means well fitted curve in the direction sought with a large enough effect; inconclusive means small, poorly fitted or top-dose-only effect, or another doubt; inactive means no such curve, though single readings can be large; an effect the other way counts as inactive or inconclusive.

SMILES	RE007 growth inh	HCMV inh	Sm TGR block	FMDV inh	Tb PYK inh	Giardia FBPA inh
CCOC(=O)c1c(NC(=O)CSc2nnc(-c3ccccc3)n2CC)sc(C(C)=O)c1C	i	i	i	?	?	i
CCn1c(-c2ccccc2F)nc2cc(NC(C)=O)cc(C(=O)N(C)Cc3c(C)nc4ccccn34)c21	nt	nt	nt	i	nt	nt
CCN(CC(=O)NCc1cccs1)C(=O)CCCOc1ccc(C(C)(C)C)cc1	i	-105	i	i	i	nt
CC(C)OC(=O)CSc1nc(N)c(C#N)c(-c2ccco2)c1C#N	i	i	40µM	?	i	?
COc1ccc(C(=O)OCC(=O)c2ccc(C3CCCCC3)cc2)cc1	i	?	?	?	i	i
Cc1nn(CC(=O)NCc2ccco2)c(=O)c2cc3ccccc3n12	nt	i	i	i	i	nt
CC(CNC(=O)c1cc(COc2ccc3ncccc3c2)on1)c1ccccc1 (stereo not given)	i	-76	i	?	i	i
Cc1nnc(-c2cccc(Br)c2)c2cn(-c3ccc(Br)cc3)nc12	i	-73	i	?	i	i
Cc1csc2nc(COC(=O)c3cccc(NC(=O)COc4ccccc4Cl)c3)cc(=O)n12	nt	-61.0	i	i	i	nt
Cc1[nH]c2ccc(Cl)cc2c(=O)c1CN1CCCC1	i	i	28.2µM	i	i	i
COc1ccc(C(=O)CCN2CCCC(C)C2)cc1 (stereo not given)	?	i	0.282µM	i	i	i
Cc1[nH]n(-c2ncc(-c3ccccc3)s2)c(=O)c1C(c1ccc(Cl)cc1)C(C#N)C#N (stereo not given)	i	i	?	20µM	i	i
O=C1NC(=O)/C(=C/c2cc3c(cc2Br)OCO3)S1	i	i	i	i	i	i
O=C(O)C(O)C(O)C(O)C(O)C(=O)O (stereo not given)	nt	nt	nt	nt	i	i
CCSc1nnc(NC(=O)C2CCN(S(=O)(=O)c3cc(C(F)(F)F)ccc3Cl)CC2)s1	i	?	89.1µM	?	i	i
CO[C@H]1[C@H](NC(=O)c2cccs2)c2ccccc2C12CCN(Cc1cccn1-c1ccccn1)CC2	nt	nt	nt	i	nt	nt
Cn1cc(CN2CCCC(CO)(Cc3ccccc3)C2)c2ccccc21 (stereo not given)	i	?	i	?	i	i
Cc1ccc(N=C2NC(=O)/C(=C/C=C/c3ccco3)S2)cc1	i	i	45µM	i	i	i
CC(C)(O)C#Cc1ccc(N2C(c3ccsc3)=Cc3ccc(F)cc3C2c2c[nH]c3ccccc23)cc1 (stereo not given)	i	-63	nt	i	i	nt
Cn1c(=O)c(=O)n(C)c2cc([N+](=O)[O-])c([N+](=O)[O-])cc21	i	i	20µM	?	i	i
COc1cccc(CN2CCNC(=O)C2CC(=O)N(C)CCC2CCOCC2)c1OC (stereo not given)	i	i	25µM	i	i	nt
CCOc1ccc(NC(=O)Cn2c(=O)n(-c3cccc(OC)c3)c(=O)c3c4c(sc32)CCCC4)cc1	nt	i	i	i	i	nt
COc1cc(-c2n[nH]c3ccnc(-c4cccc5ncccc45)c23)cc(OC)c1OC	nt	i	nt	nt	nt	nt
CC1(C)Cc2c(C#N)c(N)n(-c3ccccc3)c(=S)c2CO1	i	i	i	i	i	i
CCOC(=O)OCC1C=C[C@H](c2cc(-c3ccccc3)ccc2O)C(c2ccc(C(C)=O)cc2)O1 (stereo not given in full)	nt	nt	nt	nt	nt	i[12.9 µM]
Cc1nn(CC(=O)NCCc2ccco2)c(=O)c2nn(-c3ccccc3)c(C)c12	i	i	32µM	i	i	i
O=C(N/N=C/c1ccc([N+](=O)[O-])o1)c1ccc(NS(=O)(=O)c2cccs2)cc1	i	i	35.5µM	i	i	i
CC(C)CCNC(=O)c1cccc(Nc2nc3ccccc3n3nnnc23)c1	nt	-81	i	i	i	nt
CC1(C)CC(=O)C=C(c2ccc(COC(=O)c3ccc(Br)cc3)cc2)C1=O	nt	i	nt	nt	nt	nt
COc1ccc(C2=CC(=O)N(Nc3ccccc3)C2=O)cc1	i	i	i	?	i	i
